According to PubChem BioAssay AID1159580 (chemical genetic matrix, 2015):
Where “and” joins values, the source holds several entries; their conditions need not be identical. Equal entries are not always repeated. Among all 5,500 compounds or so, about 2,000 (36%) were called active. About 18% were inconclusive and are not listed. No stated cut-off is given here; in the data, active means normalized growth mostly below about 0.91 (no sharp cut-off); inconclusive means no clear call, values can overlap the other calls; inactive means mostly above about 0.92. The list shows a part of the results.

Test: chemical genetic growth profiling, strain panel (AID 1159580);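 further: tested at 20 µM; growth read once vehicle control cultures reached saturation at 30 °C; 1 = growth at the plate median or of vehicle wells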
Conditions: S. cerevisiae deletion strains, growth OD

Measured: normalized growth

CNCCCN1c2ccccc2CCc2ccccc21
inactive: locus YAL013W, strain DEP1, stronger effect = lower value 0.993 | locus YAL021C, strain ccr4, stronger effect = lower value 1 | locus YAL026C, strain drs2, stronger effect = lower value 0.985 | locus YAL030W, strain snc1, stronger effect = lower value 1.03 | locus YAL040C, strain CLN3, stronger effect = lower value 1 | locus YBL061C, strain skt5, stronger effect = lower value 1.02 | locus YBR009C, strain hhf1, stronger effect = lower value 0.972 | locus YBR021W, strain FUR4, stronger effect = lower value 1 | locus YBR023C, strain chs3, stronger effect = lower value 1.02 | locus YBR171W, strain sec66, stronger effect = lower value 1.03 | locus YBR229C, strain ROT2, stronger effect = lower value 1.01 | locus YBR231C, strain swc5, stronger effect = lower value 1.02 | locus YBR279W, strain paf1, stronger effect = lower value 0.996 | locus YCL011C, strain gbp2, stronger effect = lower value 0.994 | locus YCL016C, strain dcc1, stronger effect = lower value 0.988 | locus YCL029C, strain bik1, stronger effect = lower value 1 | locus YCL061C, strain MRC1 (second series), stronger effect = lower value 0.994 | locus YCL061C, strain MRC1, stronger effect = lower value 1.04 | locus YCL069W, strain vba3, stronger effect = lower value 1.02 | locus YCR088W, strain abp1, stronger effect = lower value 1.02 | locus YDL005C, strain med2, stronger effect = lower value 1.03 | locus YDL035C, strain GPR1, stronger effect = lower value 1.02 | locus YDL040C, strain nat1, stronger effect = lower value 1.02 | locus YDL074C, strain BRE1, stronger effect = lower value 1 | locus YDL101C, strain DUN1, stronger effect = lower value 1 | locus YDL134C, strain PPH21, stronger effect = lower value 1.02 | locus YDL185W, strain tfp1, stronger effect = lower value 1 | locus YDL192W, strain arf1, stronger effect = lower value 0.997 | locus YDR001C, strain nth1, stronger effect = lower value 1.02 | locus YDR069C, strain doa4, stronger effect = lower value 1.05 | locus YDR101C, strain arx1, stronger effect = lower value 1.01 | locus YDR137W, strain rgp1, stronger effect = lower value 1.1 | locus YDR150W, strain NUM1, stronger effect = lower value 1.01 | locus YDR159W, strain sac3, stronger effect = lower value 0.987 | locus YDR162C, strain NBP2, stronger effect = lower value 1.02 | locus YDR195W, strain ref2 1.07 | locus YDR297W, strain sur2, stronger effect = lower value 1.03 | locus YDR318W, strain mcm21, stronger effect = lower value 0.993 | locus YDR334W, strain swr1, stronger effect = lower value 1.01 | locus YDR335W, strain msn5, stronger effect = lower value 1.02 | locus YDR363W, strain ESC2, stronger effect = lower value 0.997 | locus YDR388W, stronger effect = lower value 0.992 | locus YDR392W, strain spt3, stronger effect = lower value 0.91 | locus YDR502C, strain sam2, stronger effect = lower value 1.01 | locus YEL003W, strain gim4, stronger effect = lower value 1.02 | locus YEL037C, strain rad23, stronger effect = lower value 1.01 | locus YEL061C, strain CIN8 (second series), stronger effect = lower value 1.01 | locus YEL061C, strain CIN8, stronger effect = lower value 1.01 | locus YER002W, strain NOP16, stronger effect = lower value 0.983 | locus YER015W, strain faa2, stronger effect = lower value 1.01 | locus YER016W, strain bim1, stronger effect = lower value 0.991 | locus YER110C, stronger effect = lower value 0.999 | locus YER111C, strain swi4, stronger effect = lower value 1.01 | locus YER155C, strain BEM2 (second series), stronger effect = lower value 1.05 | locus YER155C, strain BEM2, stronger effect = lower value 1.01 | locus YER167W, strain BCK2, stronger effect = lower value 1.01 | locus YFR010W, strain ubp6, stronger effect = lower value 1.01 | locus YGL078C, strain dbp3, stronger effect = lower value 0.994 | locus YGL086W, strain mad1, stronger effect = lower value 0.991 | locus YGL167C, strain pmr1, stronger effect = lower value 1.02 | locus YGL173C, strain kem1, stronger effect = lower value 1.02 | locus YGL227W, strain vid30, stronger effect = lower value 1.01 | locus YGL240W, strain doc1, stronger effect = lower value 1.06 | locus YGL248W, strain PDE1, stronger effect = lower value 0.992 | locus YGL253W, strain hxk2, stronger effect = lower value 0.996 | locus YGR135W, strain pre9, stronger effect = lower value 0.986 | locus YGR252W, strain gcn5, stronger effect = lower value 0.94 | locus YHR013C, strain ard1, stronger effect = lower value 0.984 | locus YHR027C, strain rpn1, stronger effect = lower value 0.999 | locus YHR030C, strain SLT2, stronger effect = lower value 1.01 and 1.02 | locus YHR079C, strain IRE1 (second series), stronger effect = lower value 1 | locus YHR079C, strain IRE1, stronger effect = lower value 1.01 | locus YHR094C, strain hxt1, stronger effect = lower value 0.995 | locus YHR129C, strain ARP1, stronger effect = lower value 1.01 | locus YHR142W, strain chs7, stronger effect = lower value 0.993 | locus YHR200W, strain rpn10, stronger effect = lower value 1.01 | locus YIL066C, strain RNR3, stronger effect = lower value 1.01 | locus YIL073C, strain SPO22, stronger effect = lower value 0.964 | locus YIL125W, strain kgd1, stronger effect = lower value 1 | locus YIR030C, strain dcg1, stronger effect = lower value 0.999 | locus YJL092W, strain hpr5, stronger effect = lower value 1.01 | locus YJL095W, strain BCK1 (second series), stronger effect = lower value 1.01 | locus YJL095W, strain BCK1, stronger effect = lower value 0.979 and 1.02 | locus YJL115W, strain asf1, stronger effect = lower value 0.999 | locus YJL129C, strain trk1, stronger effect = lower value 1.04 | locus YJL134W, strain LCB3, stronger effect = lower value 1 | locus YJL154C, strain vps35, stronger effect = lower value 1.01 | locus YJL164C, strain tpk1, stronger effect = lower value 0.984 | locus YJL166W, strain qcr8, stronger effect = lower value 1.06 | locus YJL168C, strain set2, stronger effect = lower value 1 | locus YJL187C, strain SWE1 (second series), stronger effect = lower value 0.998 | locus YJR043C, strain POL32, stronger effect = lower value 1.01 | locus YJR066W, strain TOR1, stronger effect = lower value 0.98 | locus YJR075W, strain HOC1, stronger effect = lower value 0.968
